Sampled rows, rich in hits. Any-hit rate of the full collection: about 9.5%.
ALDH1A1 block: inhibitors of human aldehyde dehydrogenase 1A1 | 220,000 compounds, 7.3% hits | Purified ALDH1A1, NADH fluorescence, propionaldehyde substrate | Potency, µM (titrated, usually from 75.3 µM), for the others: top-dose activity, negative = inhibition, most hits filed as inhibitors; active = well fitted inhibition curve with a large enough effect, not every such curve was filed as active; inconclusive = small, poorly fitted or top-dose-only effect, or another doubt; inactive = no such curve, though single readings can be large or run the other way;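 also: plate controls were no enzyme wells and a reference inhibitor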
Target sequence (P00352 whole entry, looked up): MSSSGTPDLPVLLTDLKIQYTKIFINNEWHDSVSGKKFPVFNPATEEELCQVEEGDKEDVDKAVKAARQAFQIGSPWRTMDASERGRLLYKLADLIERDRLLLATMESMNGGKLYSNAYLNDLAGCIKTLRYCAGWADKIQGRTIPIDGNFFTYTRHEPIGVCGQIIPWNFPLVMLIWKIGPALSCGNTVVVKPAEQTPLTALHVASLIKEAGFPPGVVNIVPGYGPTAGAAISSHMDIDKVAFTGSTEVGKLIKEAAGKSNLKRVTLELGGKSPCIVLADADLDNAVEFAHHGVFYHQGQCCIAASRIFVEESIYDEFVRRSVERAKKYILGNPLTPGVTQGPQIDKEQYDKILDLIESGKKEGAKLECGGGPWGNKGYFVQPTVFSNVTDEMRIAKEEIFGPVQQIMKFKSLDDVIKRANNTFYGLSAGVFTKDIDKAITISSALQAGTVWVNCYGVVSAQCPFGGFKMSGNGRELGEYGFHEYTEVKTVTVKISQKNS
Tau ThT inhib: inhibitors of human tau fibril formation, thioflavin T binding | recombinant tau K18 P301L, heparin-induced fibrillization, ThT fluorescence | 270,000 compounds, 2.1% hits | Potency, µM (titrated, usually from 57.4 µM), for inactives: top-dose activity, negative = inhibition, most hits filed as inhibitors | AID 1460; also: nearly all actives have a fitted effect of over 55% in size
Target sequence (P10636 561-689 P618L limits assumed): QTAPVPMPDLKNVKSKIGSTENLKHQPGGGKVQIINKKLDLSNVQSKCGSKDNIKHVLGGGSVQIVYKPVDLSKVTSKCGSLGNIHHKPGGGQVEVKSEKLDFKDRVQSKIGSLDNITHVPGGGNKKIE
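Tau K18 P301L fragment (15 uM unlabeled plus 0.24 uM Alexa 594-labeled) in 100 mM sodium acetate pH 7 with compound, fibrillization induced by 20 uM heparin for 6 hr at 37 C. Thioflavin T (30 uM) added, fluorescence read after 1 hr (ex 450, em 510 nm).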
NPSR antag: neuropeptide S receptor (human) antagonism, cAMP; Q6W5P4; CHO-NPSR cells, cAMP TR-FRET, antagonist mode; Potency, µM (doses to about 38.3 µM), without a hit: top-dose activity change, negative = inhibition, hits mostly inhibitors; 220,000 compounds, 1% hits; also: nearly all actives have a fitted effect of over 50% in size
HPGD block: inhibitors of human 15-hydroxyprostaglandin dehydrogenase (HPGD). purified HPGD, NADH fluorescence kinetic, PGE2 substrate. 150,000 compounds, 4.3% hits. P15428. Potency, µM, inactives show top-dose activity change, negative = inhibition, usual class: inhibitors; active = well fitted inhibition curve with a large enough effect, not every such curve was filed as active; inconclusive = small, poorly fitted or top-dose-only effect, or another doubt; inactive = no such curve, though single readings can be large or run the other way
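20 nM HPGD preincubated 15 min at room temperature with compound in 50 mM Tris-HCl pH 8, 0.01% Tween 20. Started with 1 mM NAD+ and 30 uM prostaglandin E2; NADH fluorescence (360/450 nm) read 5 times over 30-s intervals, last minus first.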
Tau fluor cs: counter-screen for tau fibril formation inhibitors; tau K18 P301L (four-repeat tau fragment) Alexa594 fluorescence, heparin fibrillization; Potency, µM (doses to about 57.7 µM), inactives show at the highest dose activity change, negative = decrease; 280,000 compounds, 0.93% hits; AID 1463; also: nearly all actives have a fitted effect of over 55% in size
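Human K18 P301L tau (15 uM unlabeled plus 0.24 uM Alexa 594-labeled, final) in 100 mM sodium acetate pH 7 was mixed with compound and 20 uM heparin and incubated 6 hr at 37 C.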
Tau fibril FP: inhibitors of human tau fibril formation; K18 P301L tau heparin fibrillization, Alexa594 FP, 6 h; Potency, µM (highest dose often 57.7 µM), for the others: top-dose activity, negative = inhibition, usual class: inhibitors; 280,000 compounds, 0.39% hits; also: nearly all actives have a fitted effect of over 55% in size
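Human K18 P301L fragment (15 uM unlabeled plus 0.24 uM Alexa 594-labeled) in 100 mM sodium acetate pH 7 with compound, aggregation induced by 20 uM heparin for 6 hr at 37 C. ThT (30 uM) added for 1 hr, then Alexa 594 FP read.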
Numbers without * were called inactive; ? = inconclusive; / = no result shown; [ ] = dose if it differs, or a comment. Unless noted, calls follow the shape of the dose curve; as a rule, active = well fitted curve in the direction sought with a large enough effect; inconclusive = small, poorly fitted or top-dose-only effect, or another doubt; inactive = no such curve, though single readings can be large; an effect the other way counts as inactive or inconclusive. Unless noted, % is scaled to controls: 0 for no effect and ±100 for the full control effect; potency is read from the fitted curve at half-maximal effect.

SMILES	ALDH1A1 block	Tau ThT inhib	NPSR antag	HPGD block	Tau fluor cs	Tau fibril FP
CN(C)Cc1ccccc1-c1ccc2ncnc(N(C)C)c2c1	3%	/	/	/	/	/
[O-]/[N+](=C\c1ccc(F)cc1)c1ccccc1	20µM*	?	-2%[46.1 µM]	-7%	-14%	?
COc1ccc(CNC2CC(=O)N(C)C2=O)cc1 (centres undefined)	-5%	-8%	-13%[46.1 µM]	-7%	-3%	-3%
Cc1ccc(-c2nnc(N3CCN(C(=O)c4ccco4)CC3)c3ccccc23)cc1	14µM*	-5%	?	-15%	8%	8%
O=C(O)C(Sc1ccc(Cl)cc1)Sc1ccc(Cl)cc1	10%[13.5 µM]	/	/	-13%	/	/
CCc1nn(CC(=O)N2CCN(c3cccc(C)c3)C(C)C2)c(=O)c2cc3sccc3n12 (centres undefined)	/	?	/	/	-14%	-2%
COc1ccc(C(=O)NCCc2sc(-c3cccc(F)c3)nc2C)cc1	/	?	/	/	-7%	0%
COc1ccc(NC(=O)c2c(NCc3ccc(C)o3)sc3c2CCCCC3)c(OC)c1	/	18µM*	/	/	?	?
CCOc1ccc(/C=C/C(=O)c2ccc(-c3ccccc3)cc2)cc1	-10%	-10%	-3%	-17%	-15%	0%
COc1ccccc1CN1CCC2(CC1)CCN(C(C)=O)CC2	1%	/	/	-7%	/	/
COc1cc(/C=C(/C(=O)c2cccs2)c2nc3ccccc3[nH]2)ccc1O	?	?	10µM*	-30%	?	2%
CN(C)c1ccc(C2C3C(=O)NC(=O)C3ON2c2ccc(Cl)cc2)cc1 (centres undefined)	25µM*	-19%	-19%[46.1 µM]	-8%	-20%	8%
O=C(CS(=O)(=O)c1cccc2nsnc12)NCc1ccccc1Cl	/	2%	/	/	5%	1%
Cc1nc(N2CCN(C(=O)CCC(=O)O)CC2)c2c(C)c(C)sc2n1	4%	1%	-1%[46.1 µM]	35µM*	-3%	2%
CC1(OC(=O)c2cccs2)C(=O)C=C2C=C(c3ccc(C#N)cc3)OC=C2C1=O (centres undefined)	0%	28µM*	/	-10%	-12%	?
O=C(CCCNS(=O)(=O)c1ccccc1)NCc1ccco1	-10%	-7%	6%[46.1 µM]	-4%	-4%	3%
COc1ccc(/C=N/NC(=O)c2cccc([N+](=O)[O-])c2)cc1OC(=O)c1ccccc1	?	-21%	-1%[46.1 µM]	?	11µM*[quencher]	-5%
COc1ccc(CNC(=O)C2CC(=O)N(c3ccc(OCC(=O)N4CCCCC4)cc3)C2)cc1 (centres undefined)	?	3%	7%[46.1 µM]	14µM*	4%	-6%
O=S(=O)(Nc1cc(F)ccc1F)c1ccc2[nH]c3c(c2c1)CCCC3	/	-4%	/	/	11µM*[quencher]	11%
CCCCCCCCCCCCCCCC[n+]1ccc(C(N)=O)cc1	-3%	-18%	-45%	-2%	8%	7%
CC(=O)N1CCC(=NNc2ncc(C(F)(F)F)cc2Cl)CC1	16µM*	?	11%	/	-8%	-4%
COc1cc2c(cc1OC)C(c1ccc(N(C)C)cc1)CC(=O)N2 (centres undefined)	8.9µM*	-2%	-10%[46.1 µM]	-13%	-4%	7%
CCOc1ccc(NC2c3ccccc3C(=O)N2Cc2ccc3c(c2)OCO3)cc1 (centres undefined)	?	-22%	?	28µM*	?	15%
COCCCN1C(=O)c2ccc(C(=O)NCc3ccco3)cc2C1=O	13µM*	-11%	-15%[46.1 µM]	-17%	-2%	1%
COc1ccc(OCC2CC3C(CCC(C)C3c3ccc(Br)cc3)C(=O)O2)cc1 (centres undefined)	0%[13.5 µM]	-18%[11.5 µM]	/	/	-18%[11.6 µM]	3%[11.6 µM]
SMILES	ALDH1A1 block	Tau ThT inhib	NPSR antag	HPGD block	Tau fluor cs	Tau fibril FP
Cc1ccc2[nH]c3c(c2c1)CCc1cn[nH]c1-3	?	13µM*	-7%[46.1 µM]	-13%	25µM*[quencher]	?
Cc1ccc(-c2nc(N3CCOCC3)sc2C(=O)N2CCOCC2)cc1	20µM*	-6%	5%	-7%	-3%	8%
COCCNC(=O)c1onc(CSc2ccc(F)cc2)c1C(=O)NCCOC	/	16%	10%	/	22%	1%
CCOc1ccc2nc(Cl)c(C3CC(c4ccco4)=NN3S(=O)(=O)c3ccccc3)cc2c1 (centres undefined)	-3%	9%	-6%	-15%	-4%	-10%
Cc1noc(C)c1-c1nnc(-c2ccc(C(F)(F)F)cc2)o1	5%	-11%	-7%	/	-13%	-8%
O=C(O)CCC(=O)NNC(=O)CCCOc1ccc(Cl)cc1Cl	9%	-7%	2%[46.1 µM]	-10%	-2%	-13%
O=C(NCCN1CCN(c2ccccc2)CC1)c1ccc(NC(=O)C2CCCO2)cc1 (centres undefined)	28µM*	-14%	-57%[46.1 µM]	-12%	-2%	8%
CCC(=O)N1CCc2cc(Br)cc(S(=O)(=O)N3CCCC(C(=O)NCc4ccccc4)C3)c21 (centres undefined)	/	-1%	/	/	-10%	4%
Cc1ccc(-c2nc(SCC(=O)Nc3cc(C)on3)c3c(=O)n(C)c(=O)n(C)c3n2)cc1	/	1%	/	/	-1%	-3%
CCOC(=O)/C(=N/Nc1ccc(Cl)cc1)S(=O)(=O)c1ccc(Cl)cc1	6%	-3%	-1%[46.1 µM]	-9%	-12%	-14%
COc1ccc(OCCC(=O)Nc2cc(C)on2)cc1	22µM*	-9%	-4%[46.1 µM]	-4%	0%	1%
CCc1nnc(SCc2ccc(OC)c(Br)c2)n1N	28µM*	4%	-8%[46.1 µM]	-24%	3%	1%
CC(C)(C)C(=O)c1sc2nc(-c3cccs3)cc(C(F)(F)F)c2c1N	?	?	-12%[46.1 µM]	?	-5%	-6%
O=C1CC(c2ccccc2Cl)=NN(c2ncnc3ccccc23)C1=O	0.63µM*	?	-31%	/	-14%	3%
O=c1[nH]c2ccc(N=Cc3c(O)ccc4cc(Br)ccc34)cc2[nH]1	1µM*	?	-2%	-24%	-23%	3%
CCCCn1cnc2cc(NCc3ccncc3)ccc21	-6%	-19%	-2%[46.1 µM]	?	-10%	0%
C/C=C1\C2C=C(C)C[C@@]1(N)c1ccc(=O)[nH]c1C2	7%	-3%	/	-5%	-10%	0%
FC(F)(F)c1nc2ccccc2nc1N/N=C\c1ccccc1	-5%	14µM*	?	-23%	?	1%
CCN(CC)CCNC(=O)c1sc2nc(C)cc(C)c2c1-n1cccc1	/	5%	/	/	11%	12%
COc1ccc(Oc2ccc(/C=C/C(=O)c3cccc(OC)c3)cc2[N+](=O)[O-])cc1	-5%	?	-52%	-16%	-18%	2%
CCOC(=O)c1c(C)[nH]c(C)c1S(=O)(=O)N(C)CC(=O)Nc1ccc(C)c(F)c1	/	5%	/	/	-11%	-3%
Cc1ccc(OCC(=O)N2CCCC(CCC(=O)N(C)CCc3ccccn3)C2)cc1 (centres undefined)	-1%	-1%	6%	/	9%	5%
COc1ccc(Cl)cc1Nc1nc(-c2sc(NC(=O)c3ccccc3)nc2C)cs1	?	?	-17%[46.1 µM]	?	?	9%

Bioassay records as filed in PubChem.
